Results on 40 sequences are retold here after the OligoGym collection.
Note: reference of the scale not given here.

In one assay the target is MAN1C1. As to the kind of experiment: pooled miR-30 sensor sort-seq; sequence = guide strand. The settings on record: shRNA.
TTGAGAACAGTCTCAAATCCTG returned a sensor-assay potency score (higher = more potent) of -0.222. Same read-out and setting: as for TTCGGAACACCTCTTCTCCTGT, the figure is -0.298; as for TATGACTCGTGACACGTCTTGG, -0.605; as for TTAGCCTCCATATCTGTCTTGC, -0.298. Same read-out and setting: as for TAACGCTTATAGCTCTGCCAAG, the figure is -1.49; as for TAGAAAGAAGCTCTGCTGCTTG, 0.252; as for TTATTCGGAACACCTCTTCTCC, -0.384.

In turn, TTTGTGTGTGTGCAAACACTGG came in with a sensor-assay potency score (higher = more potent) of -1.13. On to TTGAACATAGGGTCAGTGTTGG, for which the sensor-assay potency score (higher = more potent) was -0.0716. Same read-out and setting: as for AATTGTGACAAAACTAAACTGT, the figure is 0.356; as for TTGTGTGTGTGCAAACACTGGG, 0.0469.

The next assay has as its target MANEAL. The assay is described as above. Conditions: shRNA.
The sequence TAGTACTTGCCATTGACCCTGT showed a sensor-assay potency score (higher = more potent) of -0.0343. Still for that read-out and setting: as for TAGCTGGCCGAGATCTTGGGGT, the figure is -1.02; as for AAGTTCTTCACAGCTTTCCAGT, -0.845. Consider TTTGATGAAGTGCTCCGCCCAG, for which the sensor-assay potency score (higher = more potent) was -0.378. Same read-out and setting: under TTCTCTTTGATGAAGTGCTCCG stands -0.00624; under TACCACGAGTAGTAGAAGGCGT, -0.339; under TTGTGGTTGTTCCAGGGCCGAA, -1.8. The same measure, in the same setting: as for ATGCTGGTGTCTATGTAGCCAG, the figure is -1.86. Still for that read-out and setting: as for ATGAACATGAGGTTGTTGGCAT, the figure is 0.179.

Consider TAGAAGGCGTGCAGGTCCGAGT, for which the sensor-assay potency score (higher = more potent) was -1.05. Still for that read-out and setting: as for TTGATGAAGTGCTCCGCCCAGC, the figure is -0.595; as for ATAGTACTTGCCATTGACCCTG, -0.405.

A further assay addresses MAP4K4. Described as above. The settings on record: shRNA.
For TAGAACTACATCCTTGGTGATC, the sensor-assay potency score (higher = more potent) is -1.1. Same read-out and setting: under TTATAGACTTGTCCATAGGTGC stands -0.62. On the same count and under the same terms, under TAGATCACTTTCAACCTCTGGC stands 0.492; under TTGTATTTACGAATCTCCGGGG, -0.365. On the same count and under the same terms, under TTCTTGTTCTCTCCTTCGCTGT stands -0.84; under TTTGTTGAAATCGTCTTCGGTT, 0.0416; under TTCTCTTTCAACTCTCCTCTTT, -0.401.

The sequence TTTGATGCTACACTGGATCATA displayed a sensor-assay potency score (higher = more potent) of -0.597.

The sequence TTGACCACTGAGCCTTTCCGGG gave a sensor-assay potency score (higher = more potent) of -1.11. The sequence TTGCCTTTTATATTCTTCCTGC registered a sensor-assay potency score (higher = more potent) of -0.0293. Same read-out and setting: as for TAGACTTGTCCATAGGTGCCAT, the figure is -0.0714. In turn, TACATCATCATGGACAATCATG returned a sensor-assay potency score (higher = more potent) of -1.13.

Another assay concerns the target MAPK4. Described as above. The settings on record: shRNA.
With TTAGTAGTTATAACAATTCCTC, the sensor-assay potency score (higher = more potent) is -0.514. Same read-out and setting: as for TACCACTTTGTTACCAACCCTT, the figure is -0.102; as for TCTGAATAAAAGAACATCGAAT, -0.719. Same read-out and setting: under TAATGCTGATCAACGATCCTTG stands 0.275; under TTGTAGTCGCAGGAGCGCCCGT, -1.23.
